From PubChem BioAssay (EPA / NIEHS)
Where “and” joins values, the source holds several entries; their conditions need not be identical. Equal entries are not always repeated. Results filed as inconclusive are left out. Some structures have more than one record in an assay (separate samples or runs), and their calls can disagree. Calls of active or inactive are those of the source. How the source made its calls, unless noted: active means hit-call score of the fitted dose curve at least 0.9, where 1 is the maximum; inconclusive means response in the unintended direction; inactive means score below 0.9.

What was measured:
[1] = target: Glucocorticoid receptor (Homo sapiens) (UniProt P04150); assay: ATG_GR_TRANS: Attagene TRANS-FACTORIAL HepG2 Assay for human Glucocorticoid Receptor (GR) (AID 2282978); details: HepG2 Attagene TRANS GR reporter, mRNA transcription;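 further: activators score as hits since higher reporter transcript over DMSO is fitted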
Procedure, shortened: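 HepG2 cells transiently transfected with GAL4-UAS reporter units and exogenous GR-Gal4 chimera, dosed 24 h. Reporter mRNA by RT-PCR, FAM labeling, HpaI digest and capillary electrophoresis; gain-of-signal fit versus DMSO.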

[2] = target: Hepatocyte nuclear factor 4-alpha (Homo sapiens) (UniProt P41235); assay: ATG_HNF4a_TRANS: Attagene TRANS-FACTORIAL HepG2 Assay for human Hepatocyte Nuclear Factor 4 alpha (HNF4a) (AID 2282982); details: HepG2 HNF4a transactivation reporter, mRNA readout
Procedure, shortened: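 HepG2 cells transiently transfected with multiplexed GAL4-UAS reporter units responsive to chimeric NR-GAL4 proteins; compound exposure 24 h. Reporter mRNA quantified by RT-PCR, 6-FAM labelling, HpaI digestion and capillary electrophoresis; gain of signal versus DMSO baseline.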

[3] = target: human Peroxisome Proliferator-activated Receptor delta (PPARd), PPARD (gene 5467) (UniProt Q03181); assay: ATG_PPARd_TRANS: Attagene TRANS-FACTORIAL HepG2 Assay for human Peroxisome Proliferator-activated Receptor delta (PPARd) (AID 2283002)
Procedure, shortened: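 HepG2 cells transiently transfected with multiplexed GAL4-UAS reporter units and exogenous chimeric NR-Gal4 proteins; 24 h compound exposure. Reporter mRNA measured by RT-PCR, 6-FAM labelling, HpaI digestion and capillary electrophoresis; gain of signal versus DMSO.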

[4] = target: human RAR-related Orphan Receptor beta (RORb), RORB (gene 6096) (UniProt Q92753); assay: ATG_RORb_TRANS: Attagene TRANS-FACTORIAL HepG2 Assay for human RAR-related Orphan Receptor beta (RORb) (AID 2283010)
Procedure, shortened: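 HepG2 cells were transiently transfected with multiplexed GAL4-UAS reporter units expressing chimeric nuclear receptor–GAL4 proteins, then dosed for 24 h. Reporter mRNA was quantified by RT-PCR with fluorescent labelling and capillary electrophoresis; gain of signal was fitted relative to DMSO.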

[5] = ATG_XTT_Cytotoxicity: Cytotoxicity Assessment in the Attagene TRANS-FACTORIAL HepG2 Assay (AID 2283584);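 on AC50: XTT signal for cell number as viability in transfected HepG2 cells; cells exposed to compound for 24 h before reading; active means loss of viability signal versus DMSO baseline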
Procedure, shortened: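 HepG2 cells transiently transfected with GAL4-UAS multiple reporter units, dosed 24 h; cytotoxicity read by XTT as loss of signal versus DMSO baseline.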

[6] = target: Cellular tumor antigen p53 (Homo sapiens) (UniProt P04637); assay: TOX21_p53_BLA_p2_ratio: Tox21 HCT-116 p53 Agonism Beta-lactamase Assay, Ratio, Phase 2 (AID 2283592)
Procedure, shortened: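 HCT-116 cells with p53-responsive beta-lactamase reporter, 4000 cells/well, preincubated 5 h, then compound in DMSO (217-fold dilution) for 16 h at 37C. CCF4-AM substrate 2 h at room temperature; 460/530 nm emission ratio fitted upward versus DMSO.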

[7] = TOX21_p53_BLA_p3_viability: Viability Assessment in the Tox21 HCT-116 p53 Agonism Beta-lactamase Assay, Phase 3 (AID 2283593);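 further: cells exposed to compound for 16 h before reading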
Procedure, shortened: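 HCT-116 cells (4000/well) rested 5 h at 37C, then got DMSO compounds by pin tool (217-fold dilution) for 16 h at 37C, 5% CO2. After the bla read, CellTiter-Glo was added and luminescence read at 30 min, room temperature.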

[8] = target: Cellular tumor antigen p53 (Homo sapiens) (UniProt P04637); assay: TOX21_p53_BLA_p3_ratio: Tox21 HCT-116 p53 Agonism Beta-lactamase Assay, Ratio, Phase 3 (AID 2283596)
Procedure, shortened: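 HCT116 p53-bla cells (4000/well) given compound in DMSO (217-fold dilution) after 5 h, incubated 16 h at 37C. CCF4-AM substrate 2 h at room temperature; 460/530 nm emission ratio, gain fitted against DMSO.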

[9] = TOX21_p53_BLA_p4_viability: Viability Assessment in the Tox21 HCT-116 p53 Agonism Beta-lactamase Assay, Phase 4 (AID 2283597);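 further: hits lower the luminescence signal meaning cytotoxicity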
Procedure, shortened: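 HCT-116 p53-bla cells, 4000/well, dosed after 5 h attachment and incubated 16 h at 37 °C, 5% CO2. Viability from CellTiter-Glo ATP luminescence after 30 min at room temperature, taken after the beta-lactamase read; loss of signal indicates cytotoxicity.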

[10] = target: Cellular tumor antigen p53 (Homo sapiens) (UniProt P04637); assay: TOX21_p53_BLA_p5_ratio: Tox21 HCT-116 p53 Agonism Beta-lactamase Assay, Ratio, Phase 5 (AID 2283599)
Procedure, shortened: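 HCT-116 cells carrying a p53-inducible beta-lactamase reporter were seeded at 4000 cells/well and dosed after 5 h with compound in DMSO (217-fold dilution). After 16 h at 37C, CCF4-AM substrate was added for 2 h, and the 460/530 nm emission ratio was scored as gain-of-signal versus DMSO.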

[11] = target: Cellular tumor antigen p53 (Homo sapiens) (UniProt P04637); assay: TOX21_p53_BLA_p4_ratio: Tox21 HCT-116 p53 Agonism Beta-lactamase Assay, Ratio, Phase 4 (AID 2283601)
Procedure, shortened: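 HCT116 cells carrying an inducible beta-lactamase reporter were plated at 4000 cells/well, rested 5 h, then exposed to compounds in DMSO (217-fold dilution) for 16 h at 37C. CCF4-AM substrate was loaded 2 h at room temperature; 460/530 nm emission ratio scored gain-of-signal versus DMSO.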

[12] = CCTE_Harrill_HTTr_CellCount_MCF7: CCTE's Cell Proliferation Assessment for the High-Throughput Transcriptomics (HTTr) Platform, Harrill Lab (AID 2284012);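 further: cells exposed to compound for six hours; intended direction is loss of nuclei count meaning fewer cells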
Procedure, shortened: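 MCF-7 cells were exposed for 6 h to an eight-point dilution series; Hoechst-labeled nuclei were counted by high content imaging. Curves were fitted bidirectionally against DMSO as negative control and baseline, with signal loss indicating reduced cell count.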

[13] = ATG_ERE_CIS: Attagene CIS-FACTORIAL HepG2 Assay for Estrogen Response Element (ERE) (AID 2282940; active means hit-call score of the fitted dose curve at least 0.9, where 1 is the maximum; inactive means score below 0.9); details: HepG2 ERE cis-reporter, Attagene RNA transcript; actives raise or lower the signal
Procedure, shortened: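 After 24 h compound treatment, RNA from transfected HepG2 cells was reverse-transcribed, reporter cDNA PCR-amplified, FAM-labelled, HpaI-cut and resolved by capillary electrophoresis. ERE-driven cis reporter transcripts reflect endogenous factors; gain or loss scored against DMSO.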

[14] = target: Bile acid receptor (Homo sapiens) (UniProt Q96RI1); assay: ATG_IR1_CIS: Attagene CIS-FACTORIAL HepG2 Assay for human Nuclear Receptor Subfamily 1 Group H Member 4 (NR1H4), IR1 submotif (AID 2282946; active means hit-call score of the fitted dose curve at least 0.9, where 1 is the maximum; inactive means score below 0.9); details: IR1 reporter transcription, actives raise or lower the signal
Procedure, shortened: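 Transient MRTU transfection, HepG2; 24 h dosing; RNA → RT-PCR → 6-FAM primer extension → HpaI digest → capillary electrophoresis fluorescence. Gain/loss of signal fitted relative to DMSO.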

[15] = ACEA_ER_AUC_viability: ACEA Biosciences xCELLigence Real-Time Cell Analysis on Estrogen Receptor Agonism for Viability (AID 2283782);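 further: continuous compound exposure with impedance area under curve over 80 h; hit means loss of impedance signal meaning reduced cell growth or viability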
Procedure, shortened: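 T-47D human breast cells in phenol red-free RPMI1640 with 10% charcoal-stripped FBS were dosed with an 8-point 1:4 dilution series from 100 uM top final concentration, in duplicate. Impedance-based growth was followed for 80 h; AUC analysed versus DMSO.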

[16] = target: Oxysterols receptor LXR-alpha (Homo sapiens) (UniProt Q13133); assay: ATG_LXRa_TRANS: Attagene TRANS-FACTORIAL HepG2 Assay for human Liver X Receptor alpha (LXRa) (AID 2282980); details: HepG2 Attagene TRANS reporter, LXRa transactivation
Procedure, shortened: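 HepG2 cells transiently transfected with GAL4-UAS reporter units for chimeric NR-Gal4 proteins, exposed to chemicals for 24 h. Reporter mRNA quantified by RT-PCR and capillary electrophoresis; gain of signal fitted relative to DMSO.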

[17] = target: Oxysterols receptor LXR-beta (Homo sapiens) (UniProt P55055); assay: ATG_LXRb_TRANS: Attagene TRANS-FACTORIAL HepG2 Assay for human Liver X Receptor beta (LXRb) (AID 2282981); details: HepG2 Attagene TRANS GAL4-LXRb reporter, mRNA
Procedure, shortened: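 HepG2 cells transiently transfected with multiple reporter transcription units carrying chimeric NR-Gal4 proteins acting on GAL4-UAS reporters; compound exposure 24 h. Reporter mRNA quantified by RT-PCR, 6-FAM labelling, HpaI digestion and capillary electrophoresis; gain of signal versus DMSO.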

[18] = target: human RAR-related Orphan Receptor gamma (RORg), RORC (gene 6097) (UniProt P51449); assay: ATG_RORg_TRANS: Attagene TRANS-FACTORIAL HepG2 Assay for human RAR-related Orphan Receptor gamma (RORg) (AID 2283011);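 on AC50: potency for induction of reporter transcripts above DMSO so activators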
Procedure, shortened: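 HepG2 cells transiently transfected with GAL4-UAS reporter units and chimeric RORg-Gal4 construct; after 24 h chemical exposure, reporter mRNA measured by RT-PCR with fluorescent capillary electrophoresis, gain of signal fitted against DMSO.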

[19] = TOX21_p53_BLA_p2_viability: Viability Assessment in the Tox21 HCT-116 p53 Agonism Beta-lactamase Assay, Phase 2 (AID 2283591);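 further: compound exposure lasted 16 h at 37 °C; actives lower the ATP signal meaning cytotoxicity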
Procedure, shortened: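 HCT-116 p53-bla cells (4000/well) rested 5 h at 37C, then received compounds in DMSO (217-fold dilution) for 16 h at 37C, 5% CO2. After the CCF4 read, CellTiter-Glo was added; ATP luminescence was read after 30 min at room temperature.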

[20] = target: Nuclear receptor subfamily 1 group I member 3 (Homo sapiens) (UniProt Q14994); assay: ATG_CAR_TRANS: Attagene TRANS-FACTORIAL HepG2 Assay for human Constitutive Androstane Receptor (CAR) (AID 2282969); details: HepG2 Attagene TRANS-FACTORIAL CAR reporter;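 further: activators raise reporter mRNA above DMSO so AC50 marks induction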
Procedure, shortened: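 HepG2 cells transiently transfected with multiplexed GAL4-UAS reporter units expressing chimeric NR-Gal4 proteins; compound exposure 24 h. Reporter mRNA measured by RT-PCR, 6-FAM labelling, HpaI digestion and capillary electrophoresis; gain-of-signal fitted against DMSO baseline.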

Sequence of Oxysterols receptor LXR-alpha (Homo sapiens) (Q13133 whole entry, looked up, the tested form may be a part): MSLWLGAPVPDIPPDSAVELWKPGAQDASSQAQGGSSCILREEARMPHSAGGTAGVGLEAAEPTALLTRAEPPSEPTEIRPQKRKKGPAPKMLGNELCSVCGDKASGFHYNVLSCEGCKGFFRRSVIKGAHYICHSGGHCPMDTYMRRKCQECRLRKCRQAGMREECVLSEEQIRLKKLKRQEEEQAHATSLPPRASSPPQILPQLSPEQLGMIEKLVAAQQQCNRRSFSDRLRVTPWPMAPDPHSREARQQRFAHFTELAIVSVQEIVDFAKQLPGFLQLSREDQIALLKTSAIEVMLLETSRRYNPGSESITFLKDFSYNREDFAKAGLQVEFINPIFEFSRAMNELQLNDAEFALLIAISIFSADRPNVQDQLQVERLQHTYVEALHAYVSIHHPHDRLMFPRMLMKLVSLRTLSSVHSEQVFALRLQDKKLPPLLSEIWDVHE
Sequence of Oxysterols receptor LXR-beta (Homo sapiens) (P55055 whole entry, looked up, the tested form may be a part): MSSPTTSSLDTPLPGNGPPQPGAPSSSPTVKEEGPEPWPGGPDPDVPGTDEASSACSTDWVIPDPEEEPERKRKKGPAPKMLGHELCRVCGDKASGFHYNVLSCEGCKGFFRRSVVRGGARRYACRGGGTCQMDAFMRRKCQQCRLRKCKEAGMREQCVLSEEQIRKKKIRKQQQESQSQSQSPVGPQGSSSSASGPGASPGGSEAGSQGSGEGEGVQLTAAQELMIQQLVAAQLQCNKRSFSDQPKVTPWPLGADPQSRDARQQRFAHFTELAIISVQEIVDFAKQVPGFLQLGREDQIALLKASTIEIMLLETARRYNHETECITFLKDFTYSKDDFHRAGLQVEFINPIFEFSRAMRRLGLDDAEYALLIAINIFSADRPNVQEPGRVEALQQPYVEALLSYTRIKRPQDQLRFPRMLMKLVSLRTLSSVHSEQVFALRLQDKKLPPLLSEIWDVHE
Sequence of Hepatocyte nuclear factor 4-alpha (Homo sapiens) (P41235 whole entry, looked up, the tested form may be a part): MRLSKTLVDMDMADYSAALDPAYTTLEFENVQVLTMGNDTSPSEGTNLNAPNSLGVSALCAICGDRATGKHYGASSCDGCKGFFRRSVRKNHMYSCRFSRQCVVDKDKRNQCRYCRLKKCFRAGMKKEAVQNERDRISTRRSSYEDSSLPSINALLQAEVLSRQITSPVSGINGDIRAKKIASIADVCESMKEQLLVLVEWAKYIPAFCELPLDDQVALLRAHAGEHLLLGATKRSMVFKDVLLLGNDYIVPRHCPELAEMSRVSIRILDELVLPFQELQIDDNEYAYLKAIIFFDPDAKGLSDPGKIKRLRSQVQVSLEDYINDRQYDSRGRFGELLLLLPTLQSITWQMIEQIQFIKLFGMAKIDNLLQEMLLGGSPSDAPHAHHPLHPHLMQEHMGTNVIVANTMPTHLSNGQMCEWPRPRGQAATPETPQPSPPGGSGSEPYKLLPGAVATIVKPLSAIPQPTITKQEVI
Sequence of human RAR-related Orphan Receptor gamma (RORg), RORC (gene 6097) (P51449 whole entry, looked up, the tested form may be a part): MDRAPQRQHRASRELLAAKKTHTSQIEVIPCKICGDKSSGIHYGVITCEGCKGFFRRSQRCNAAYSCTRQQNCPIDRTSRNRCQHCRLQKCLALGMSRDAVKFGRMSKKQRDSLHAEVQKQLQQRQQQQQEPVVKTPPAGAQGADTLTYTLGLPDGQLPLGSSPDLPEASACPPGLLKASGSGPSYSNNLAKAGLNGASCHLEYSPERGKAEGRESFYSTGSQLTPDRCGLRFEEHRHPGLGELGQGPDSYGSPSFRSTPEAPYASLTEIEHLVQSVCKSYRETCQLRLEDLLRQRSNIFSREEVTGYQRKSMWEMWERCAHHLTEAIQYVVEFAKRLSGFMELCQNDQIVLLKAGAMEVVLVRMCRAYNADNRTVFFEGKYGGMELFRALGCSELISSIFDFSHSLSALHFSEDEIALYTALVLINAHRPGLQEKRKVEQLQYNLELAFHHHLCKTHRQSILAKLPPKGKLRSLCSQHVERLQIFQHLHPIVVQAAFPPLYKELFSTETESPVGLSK
Sequence of Cellular tumor antigen p53 (Homo sapiens) (P04637 whole entry, looked up): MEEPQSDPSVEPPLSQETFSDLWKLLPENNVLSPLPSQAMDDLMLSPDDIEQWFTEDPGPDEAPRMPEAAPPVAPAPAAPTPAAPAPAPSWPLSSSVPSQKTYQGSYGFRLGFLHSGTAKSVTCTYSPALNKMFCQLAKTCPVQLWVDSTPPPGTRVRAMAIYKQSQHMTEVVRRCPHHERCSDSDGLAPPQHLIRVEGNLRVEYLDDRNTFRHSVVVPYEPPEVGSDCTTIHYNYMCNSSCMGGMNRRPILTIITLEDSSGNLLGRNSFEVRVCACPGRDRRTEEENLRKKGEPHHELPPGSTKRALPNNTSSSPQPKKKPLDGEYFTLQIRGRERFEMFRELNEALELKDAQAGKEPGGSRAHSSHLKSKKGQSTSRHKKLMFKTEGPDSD
Sequence of Bile acid receptor (Homo sapiens) (Q96RI1 whole entry, looked up): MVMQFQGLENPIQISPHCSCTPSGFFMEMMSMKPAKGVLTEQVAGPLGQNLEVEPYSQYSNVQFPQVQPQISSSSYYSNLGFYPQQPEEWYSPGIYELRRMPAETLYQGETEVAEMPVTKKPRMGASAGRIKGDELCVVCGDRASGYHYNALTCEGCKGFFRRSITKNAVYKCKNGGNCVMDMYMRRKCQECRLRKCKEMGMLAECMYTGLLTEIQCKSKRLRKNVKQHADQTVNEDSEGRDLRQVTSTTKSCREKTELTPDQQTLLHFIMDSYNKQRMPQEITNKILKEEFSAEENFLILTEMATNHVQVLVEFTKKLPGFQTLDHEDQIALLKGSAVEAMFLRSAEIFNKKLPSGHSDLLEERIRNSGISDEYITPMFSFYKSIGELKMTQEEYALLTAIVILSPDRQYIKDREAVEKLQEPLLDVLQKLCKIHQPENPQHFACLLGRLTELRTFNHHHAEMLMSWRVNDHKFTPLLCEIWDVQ
Sequence of human RAR-related Orphan Receptor beta (RORb), RORB (gene 6096) (Q92753 whole entry, looked up, the tested form may be a part): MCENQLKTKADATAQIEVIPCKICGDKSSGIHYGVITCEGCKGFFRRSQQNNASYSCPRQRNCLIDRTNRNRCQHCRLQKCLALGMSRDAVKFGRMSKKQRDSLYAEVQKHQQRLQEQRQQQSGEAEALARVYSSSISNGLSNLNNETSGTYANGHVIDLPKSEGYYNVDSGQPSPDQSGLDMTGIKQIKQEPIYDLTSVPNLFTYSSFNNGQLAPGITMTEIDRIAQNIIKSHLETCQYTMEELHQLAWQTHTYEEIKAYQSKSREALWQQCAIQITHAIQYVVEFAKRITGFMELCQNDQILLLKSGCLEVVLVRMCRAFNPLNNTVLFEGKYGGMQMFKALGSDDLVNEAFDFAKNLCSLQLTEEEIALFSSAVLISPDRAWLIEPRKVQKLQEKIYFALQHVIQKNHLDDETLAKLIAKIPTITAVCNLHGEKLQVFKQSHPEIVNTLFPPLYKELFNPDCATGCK
Sequence of Nuclear receptor subfamily 1 group I member 3 (Homo sapiens) (Q14994 whole entry, looked up, the tested form may be a part): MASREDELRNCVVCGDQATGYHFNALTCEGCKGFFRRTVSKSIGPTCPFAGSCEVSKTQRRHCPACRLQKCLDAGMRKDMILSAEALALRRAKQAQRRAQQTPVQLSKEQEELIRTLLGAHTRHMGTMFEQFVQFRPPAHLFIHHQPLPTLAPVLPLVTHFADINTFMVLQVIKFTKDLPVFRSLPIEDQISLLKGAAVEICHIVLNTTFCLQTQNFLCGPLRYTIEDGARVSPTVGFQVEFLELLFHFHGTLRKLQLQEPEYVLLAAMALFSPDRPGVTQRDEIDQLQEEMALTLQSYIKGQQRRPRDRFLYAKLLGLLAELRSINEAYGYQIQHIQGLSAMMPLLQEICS
Sequence of human Peroxisome Proliferator-activated Receptor delta (PPARd), PPARD (gene 5467) (Q03181 whole entry, looked up, the tested form may be a part): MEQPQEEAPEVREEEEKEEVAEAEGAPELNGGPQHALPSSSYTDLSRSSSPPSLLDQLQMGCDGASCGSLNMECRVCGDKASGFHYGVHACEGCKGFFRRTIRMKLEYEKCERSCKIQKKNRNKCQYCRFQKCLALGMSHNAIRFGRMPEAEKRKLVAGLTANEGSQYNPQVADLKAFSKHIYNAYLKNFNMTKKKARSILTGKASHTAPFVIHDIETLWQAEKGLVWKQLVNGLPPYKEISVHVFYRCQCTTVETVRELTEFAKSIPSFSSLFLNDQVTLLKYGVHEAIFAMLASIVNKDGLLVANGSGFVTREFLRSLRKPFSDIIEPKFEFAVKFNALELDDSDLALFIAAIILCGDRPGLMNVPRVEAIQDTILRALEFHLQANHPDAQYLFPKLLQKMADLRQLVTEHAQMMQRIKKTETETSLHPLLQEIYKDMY
Sequence of Glucocorticoid receptor (Homo sapiens) (P04150 whole entry, looked up, the tested form may be a part): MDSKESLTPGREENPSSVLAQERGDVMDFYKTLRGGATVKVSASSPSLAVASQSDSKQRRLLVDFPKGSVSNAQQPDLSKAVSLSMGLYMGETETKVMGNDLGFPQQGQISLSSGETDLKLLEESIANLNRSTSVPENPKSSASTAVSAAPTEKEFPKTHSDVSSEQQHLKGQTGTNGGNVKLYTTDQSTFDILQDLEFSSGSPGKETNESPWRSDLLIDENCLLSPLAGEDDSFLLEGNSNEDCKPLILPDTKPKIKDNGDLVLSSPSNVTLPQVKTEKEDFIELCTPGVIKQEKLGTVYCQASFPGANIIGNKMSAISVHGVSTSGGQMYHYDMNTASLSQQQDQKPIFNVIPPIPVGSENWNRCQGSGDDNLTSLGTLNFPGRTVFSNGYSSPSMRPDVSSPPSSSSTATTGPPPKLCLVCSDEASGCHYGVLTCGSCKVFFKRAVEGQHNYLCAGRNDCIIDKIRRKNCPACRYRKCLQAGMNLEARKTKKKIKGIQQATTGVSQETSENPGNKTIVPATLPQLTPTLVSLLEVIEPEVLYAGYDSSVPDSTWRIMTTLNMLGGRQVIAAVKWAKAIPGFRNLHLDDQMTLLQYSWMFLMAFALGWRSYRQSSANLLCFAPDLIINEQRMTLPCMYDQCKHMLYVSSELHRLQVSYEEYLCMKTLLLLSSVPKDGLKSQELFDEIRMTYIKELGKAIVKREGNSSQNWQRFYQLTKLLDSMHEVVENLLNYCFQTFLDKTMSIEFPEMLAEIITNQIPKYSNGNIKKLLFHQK

CCOC(=O)NC(=S)Nc1ccccc1NC(=S)NC(=O)OCC
outcome [1]: inactive | outcome [2]: inactive | outcome [3]: inactive | outcome [4]: inactive | outcome [5]: inactive | AC50 [6]: 59.6 µM (active) | outcome [7]: inactive | AC50 [8]: 85.4 µM (active) | outcome [9]: inactive | AC50 [10]: 77.3 µM (active) | AC50 [11]: 64 µM (active) | outcome [12]: inactive

O=C(O)CCCc1ccc(N(CCCl)CCCl)cc1
outcome [13]: inactive | outcome [14]: inactive | outcome [2]: inactive | outcome [3]: inactive | outcome [4]: inactive | outcome [5]: inactive | AC50 [6]: 64.5 µM (active) and 68.4 µM (active) and 32.3 µM (active) | outcome [7]: inactive | AC50 [8]: 43.5 µM (active) and 42.8 µM (active) and 23 µM (active) | outcome [9]: inactive | AC50 [10]: 62.6 µM (active) and 64.8 µM (active) and 27.3 µM (active) | AC50 [11]: 71 µM (active) | outcome [11]: inactive | AC50 [15]: 27.3 µM (active) | outcome [12]: inactive

O=C(CCl)c1ccccc1
outcome [1]: inactive | outcome [16]: inactive | outcome [17]: inactive | outcome [2]: inactive | outcome [3]: inactive | outcome [4]: inactive | AC50 [18]: 62 µM (active) | outcome [5]: inactive | outcome [19]: inactive | outcome [6]: inactive | outcome [7]: inactive | AC50 [8]: 64.3 µM (active) | outcome [8]: inactive | outcome [9]: inactive | outcome [10]: inactive | outcome [11]: inactive | AC50 [15]: 10.9 µM (active) | outcome [12]: inactive

CC(C)COP(=O)(OCC(C)C)OCC(C)C
outcome [14]: inactive | outcome [1]: inactive | outcome [5]: inactive | outcome [19]: inactive | outcome [7]: inactive | outcome [8]: inactive | outcome [9]: inactive | outcome [11]: inactive

[CH3][Sn]([CH3])([Cl])[Cl]
outcome [20]: inactive | outcome [16]: inactive | outcome [17]: inactive | outcome [2]: inactive | outcome [3]: inactive | outcome [4]: inactive | outcome [18]: inactive | AC50 [15]: 21.3 µM (active)

N#CCCCl
outcome [20]: inactive | outcome [1]: inactive | outcome [2]: inactive | outcome [18]: inactive | outcome [19]: inactive | outcome [6]: inactive | outcome [7]: inactive | outcome [8]: inactive | outcome [9]: inactive | outcome [10]: inactive

CC(C)(C)C(O)C(Oc1ccc(-c2ccccc2)cc1)n1cncn1 (stereo not given)
outcome [13]: inactive | AC50 [14]: 55.2 µM (active) | outcome [1]: inactive | outcome [3]: inactive | outcome [12]: inactive

NNc1ccccc1
outcome [20]: inactive | outcome [17]: inactive | outcome [2]: inactive

CCCOC(=O)c1ccccc1C(=O)OCCC
AC50 [13]: 49.8 µM (active) | outcome [14]: inactive | outcome [16]: inactive | outcome [17]: inactive | outcome [2]: inactive | outcome [3]: inactive | outcome [18]: inactive | outcome [5]: inactive | outcome [19]: inactive | outcome [6]: inactive | outcome [7]: inactive | outcome [8]: inactive | outcome [9]: inactive | outcome [10]: inactive | outcome [11]: inactive

O=[N+]([O-])c1cc(C(F)(F)F)c(Cl)c([N+](=O)[O-])c1Cl
outcome [13]: inactive | outcome [14]: inactive | AC50 [1]: 33.4 µM (active) | outcome [16]: inactive | outcome [17]: inactive | AC50 [2]: 11.1 µM (active) | AC50 [3]: 41.1 µM (active) | AC50 [18]: 7.97 µM (active) | AC50 [5]: 57.7 µM (active) | AC50 [19]: 35.2 µM (active) | AC50 [6]: 13.3 µM (active) | AC50 [7]: 35.6 µM (active) | AC50 [8]: 22.2 µM (active) | AC50 [9]: 35.9 µM (active) | AC50 [10]: 21 µM (active) | AC50 [11]: 21.9 µM (active)
